From the supplement of paper PMC3545927
This is one part of the list. No count for the full screen is at hand.

Molecular target: furin, P09958
Experiment: furin cleavage Z-score vs untreated control; higher = more cleavage, active = 3.5 or more, inactive = 1 or less, 8 variable residues between constant flanks
Protocol: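 Multiplexed peptide-cDNA fusion cleavage assay. 8-mer variable peptides flanked by constant Cys-Ala (N-term) and Ala-Gly-Asn-Ala-Ser-Ala-Ser-Ala (C-term) and conjugated to a cDNA oligonucleotide were bead-immobilised via the N-terminus. They were treated with purified furin at a 1:10 enzyme:substrate ratio in 50 mM HEPES pH 7.5, 1 mM CaCl2, 100 mM NaCl for 7.5, 15 or 30 min. Released cDNA was counted by next-generation sequencing, and log counts versus no-furin controls were lowess-adjusted and converted to robust Z-scores.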

Chain of furin, P09958 (P09958 whole entry): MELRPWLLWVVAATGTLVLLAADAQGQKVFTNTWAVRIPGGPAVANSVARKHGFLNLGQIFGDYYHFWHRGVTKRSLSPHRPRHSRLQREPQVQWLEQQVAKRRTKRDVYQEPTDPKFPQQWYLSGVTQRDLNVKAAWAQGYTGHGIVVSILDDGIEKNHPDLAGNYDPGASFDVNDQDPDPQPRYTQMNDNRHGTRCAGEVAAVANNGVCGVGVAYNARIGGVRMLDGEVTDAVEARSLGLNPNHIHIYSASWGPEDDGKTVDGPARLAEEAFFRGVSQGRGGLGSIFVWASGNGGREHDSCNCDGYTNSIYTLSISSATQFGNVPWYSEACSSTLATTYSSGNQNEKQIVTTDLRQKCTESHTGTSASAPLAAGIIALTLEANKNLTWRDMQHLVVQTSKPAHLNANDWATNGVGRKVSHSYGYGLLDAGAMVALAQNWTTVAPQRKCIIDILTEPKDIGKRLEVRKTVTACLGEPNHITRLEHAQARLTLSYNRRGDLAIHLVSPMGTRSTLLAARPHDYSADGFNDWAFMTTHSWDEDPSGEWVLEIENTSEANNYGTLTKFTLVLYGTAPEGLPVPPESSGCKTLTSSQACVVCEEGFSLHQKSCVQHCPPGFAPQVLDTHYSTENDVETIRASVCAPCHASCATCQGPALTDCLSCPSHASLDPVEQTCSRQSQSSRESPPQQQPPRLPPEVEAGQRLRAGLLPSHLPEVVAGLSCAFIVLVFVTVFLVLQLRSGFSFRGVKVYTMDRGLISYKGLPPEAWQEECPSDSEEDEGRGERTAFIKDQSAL

For CARMWRKTRSAGNASASA [FS-955], which “furin cleavage Z-score” value (7.5 min) is on record?
Its value is 13.5 (active).

And the “furin cleavage Z-score” value (15 min)?
Its value is 13.7 (active).

What about the “furin cleavage Z-score” value (30 min) of the same sequence?
Its value is 10.7 (active).

Which results are given for CARFWRKTRSAGNASASA [FS-1396]?
furin cleavage Z-score (7.5 min): 13 (active); furin cleavage Z-score (15 min): 13.8 (active); furin cleavage Z-score (30 min): 10.1 (active)

Which results are given for CADSGRKTRSAGNASASA [FS-760]?
furin cleavage Z-score (7.5 min): 9.82 (active); furin cleavage Z-score (15 min): 12.7 (active); furin cleavage Z-score (30 min): 9.11 (active)

Which results are given for CARHLIFCHSAGNASASA [HC855]?
furin cleavage Z-score (7.5 min): -0.853 (inactive); furin cleavage Z-score (15 min): 0.266 (inactive); furin cleavage Z-score (30 min): 0.481 (inactive)

CADSGRAYLPAGNASASA [FS-2629] was tested. Which “furin cleavage Z-score” value (7.5 min) did it give?
Its value is -0.794 (inactive).

What about the “furin cleavage Z-score” value (15 min) of the same sequence?
Its value is -0.681 (inactive).

What about the “furin cleavage Z-score” value (30 min) of the same sequence?
The value was -1.79 (inactive).

Which “furin cleavage Z-score” value (7.5 min) does the source give for CARHMRMTRSAGNASASA [FS-857] here?
The value was 13.4 (active).

And the “furin cleavage Z-score” value (15 min)?
Its value is 13.6 (active).

What about the “furin cleavage Z-score” value (30 min) of the same sequence?
Its value is 9.7 (active).

For CARIVGPRTCAGNASASA [HC1183], which “furin cleavage Z-score” value (7.5 min) is on record?
The value was 0.967 (inactive).

What about the “furin cleavage Z-score” value (15 min) of the same sequence?
Its value is -0.921 (inactive).

And the “furin cleavage Z-score” value (30 min)?
The value was -0.233 (inactive).

CAYVPCHRPSAGNASASA [HC2309] was tested. Which “furin cleavage Z-score” value (7.5 min) did it give?
The value was 1.57.

And the “furin cleavage Z-score” value (15 min)?
Its value is -0.807 (inactive).

And the “furin cleavage Z-score” value (30 min)?
The value was 0.069 (inactive).

Which “furin cleavage Z-score” value (7.5 min) does the source give for CAPQAILDMIAGNASASA [HC331] here?
The value was -0.162 (inactive).

And the “furin cleavage Z-score” value (15 min)?
Its value is -2.41 (inactive).

And the “furin cleavage Z-score” value (30 min)?
Its value is -1.52 (inactive).

CAKWVPGAVYAGNASASA [HC551] was tested. Which “furin cleavage Z-score” value (7.5 min) did it give?
The value was -1.17 (inactive).

And the “furin cleavage Z-score” value (15 min)?
Its value is -1.76 (inactive).

And the “furin cleavage Z-score” value (30 min)?
Its value is -0.384 (inactive).

How did the “furin cleavage Z-score” value (7.5 min) turn out when CAMEESSQHLAGNASASA [HC15] was run?
The value was 0.403 (inactive).

And the “furin cleavage Z-score” value (15 min)?
Its value is 2.52.

And the “furin cleavage Z-score” value (30 min)?
Its value is 1.06.

Which results are given for CADQEVVTSTAGNASASA [HC2302]?
furin cleavage Z-score (7.5 min): -0.902 (inactive); furin cleavage Z-score (15 min): -1.54 (inactive); furin cleavage Z-score (30 min): -1.12 (inactive)

With CARMWRKNRSAGNASASA [FS-954] as the sequence, how does the “furin cleavage Z-score” value (7.5 min) read?
Its value is 7.39 (active).

And the “furin cleavage Z-score” value (15 min)?
Its value is 10 (active).

What about the “furin cleavage Z-score” value (30 min) of the same sequence?
The value was 7.6 (active).

What does the source list for CAFQARLTRSAGNASASA [FS-158]?
furin cleavage Z-score (7.5 min): 10.8 (active); furin cleavage Z-score (15 min): 11.5 (active); furin cleavage Z-score (30 min): 9.98 (active)

With CAMPECSQHLAGNASASA [HC1699] as the sequence, how does the “furin cleavage Z-score” value (7.5 min) read?
The value was -0.692 (inactive).

What about the “furin cleavage Z-score” value (15 min) of the same sequence?
Its value is -0.28 (inactive).

And the “furin cleavage Z-score” value (30 min)?
Its value is -0.904 (inactive).

What does the source list for CADQDLVGWPAGNASASA [HC713]?
furin cleavage Z-score (7.5 min): -0.0765 (inactive); furin cleavage Z-score (15 min): -0.565 (inactive); furin cleavage Z-score (30 min): 0.238 (inactive)

Which results are given for CARDKRALKQAGNASASA [FS-1690]?
furin cleavage Z-score (7.5 min): 5.74 (active); furin cleavage Z-score (15 min): 8.75 (active); furin cleavage Z-score (30 min): 8.98 (active)

What does the source list for CARSKRALKQAGNASASA [FS-2604]?
furin cleavage Z-score (7.5 min): 8.45 (active); furin cleavage Z-score (15 min): 11.8 (active); furin cleavage Z-score (30 min): 8.31 (active)

For CARSKKDFEAAGNASASA [FS-2458], which “furin cleavage Z-score” value (7.5 min) is on record?
The value was 0.38 (inactive).

And the “furin cleavage Z-score” value (15 min)?
The value was -0.117 (inactive).

What about the “furin cleavage Z-score” value (30 min) of the same sequence?
Its value is -0.363 (inactive).

With CARSKRAAPAAGNASASA [FS-2603] as the sequence, how does the “furin cleavage Z-score” value (7.5 min) read?
Its value is 11.1 (active).

What about the “furin cleavage Z-score” value (15 min) of the same sequence?
Its value is 9.91 (active).

And the “furin cleavage Z-score” value (30 min)?
The value was 8.19 (active).

For CAQAEAALENAGNASASA [HC532], which “furin cleavage Z-score” value (7.5 min) is on record?
Its value is 0.288 (inactive).

And the “furin cleavage Z-score” value (15 min)?
Its value is -0.4 (inactive).

And the “furin cleavage Z-score” value (30 min)?
The value was -1.4 (inactive).

CAITRVESENAGNASASA [HC1281] was tested. Which “furin cleavage Z-score” value (7.5 min) did it give?
The value was -1.51 (inactive).

What about the “furin cleavage Z-score” value (15 min) of the same sequence?
The value was -1.29 (inactive).

What about the “furin cleavage Z-score” value (30 min) of the same sequence?
The value was 0.308 (inactive).

For CARTKRELENAGNASASA [FS-1935], which “furin cleavage Z-score” value (7.5 min) is on record?
Its value is 14.2 (active).

And the “furin cleavage Z-score” value (15 min)?
The value was 14.2 (active).

What about the “furin cleavage Z-score” value (30 min) of the same sequence?
Its value is 11.6 (active).

With CAMEECGQHLAGNASASA [HC22] as the sequence, how does the “furin cleavage Z-score” value (7.5 min) read?
The value was 0.622 (inactive).

And the “furin cleavage Z-score” value (15 min)?
The value was 0.186 (inactive).

What about the “furin cleavage Z-score” value (30 min) of the same sequence?
The value was 1.5.

For CARDKRWVKYAGNASASA [FS-2652], which “furin cleavage Z-score” value (7.5 min) is on record?
Its value is 0.63 (inactive).

What about the “furin cleavage Z-score” value (15 min) of the same sequence?
The value was 2.15.

And the “furin cleavage Z-score” value (30 min)?
Its value is 6.84 (active).

How did the “furin cleavage Z-score” value (7.5 min) turn out when CARAAICGKYAGNASASA [HC1629] was run?
Its value is -0.897 (inactive).

And the “furin cleavage Z-score” value (15 min)?
The value was -0.988 (inactive).

What about the “furin cleavage Z-score” value (30 min) of the same sequence?
Its value is -0.655 (inactive).

For CARSKRREMQAGNASASA [FS-3207], which “furin cleavage Z-score” value (7.5 min) is on record?
Its value is 0.975 (inactive).

And the “furin cleavage Z-score” value (15 min)?
Its value is 0.582 (inactive).

What about the “furin cleavage Z-score” value (30 min) of the same sequence?
The value was 0.62 (inactive).

Which results are given for CARSKRAQTQAGNASASA [FS-2807]?
furin cleavage Z-score (7.5 min): 3.83 (active); furin cleavage Z-score (15 min): 4.65 (active); furin cleavage Z-score (30 min): 3.76 (active)

Which results are given for CARSKRASYVAGNASASA [FS-2808]?
furin cleavage Z-score (7.5 min): 5.25 (active); furin cleavage Z-score (15 min): 9.12 (active); furin cleavage Z-score (30 min): 8.21 (active)

With CARDKRSALQAGNASASA [FS-1945] as the sequence, how does the “furin cleavage Z-score” value (7.5 min) read?
The value was 8.56 (active).

And the “furin cleavage Z-score” value (15 min)?
Its value is 10.4 (active).

What about the “furin cleavage Z-score” value (30 min) of the same sequence?
Its value is 8.42 (active).

With CARSYRYALQAGNASASA [FS-3101] as the sequence, how does the “furin cleavage Z-score” value (7.5 min) read?
Its value is 2.16.

What about the “furin cleavage Z-score” value (15 min) of the same sequence?
Its value is -0.873 (inactive).

What about the “furin cleavage Z-score” value (30 min) of the same sequence?
Its value is -0.277 (inactive).

What does the source list for CARSKRRKYVAGNASASA [FS-3170]?
furin cleavage Z-score (7.5 min): -1.22 (inactive); furin cleavage Z-score (15 min): -0.271 (inactive); furin cleavage Z-score (30 min): 0.492 (inactive)

Which “furin cleavage Z-score” value (7.5 min) does the source give for CARSKRKKEVAGNASASA [FS-2304] here?
Its value is 1.21.

What about the “furin cleavage Z-score” value (15 min) of the same sequence?
Its value is -0.317 (inactive).

And the “furin cleavage Z-score” value (30 min)?
The value was -0.337 (inactive).

Which results are given for CARDKKSLLQAGNASASA [FS-2133]?
furin cleavage Z-score (7.5 min): 0.497 (inactive); furin cleavage Z-score (15 min): 0.302 (inactive); furin cleavage Z-score (30 min): -0.611 (inactive)

What does the source list for CARDKRLAYSAGNASASA [FS-3217]?
furin cleavage Z-score (7.5 min): -0.235 (inactive); furin cleavage Z-score (15 min): -0.255 (inactive); furin cleavage Z-score (30 min): 0.271 (inactive)
